Source: ChEMBL document CHEMBL1961873, “Compounds: GSK PKIS; Assays: Nanosyn kinase panel” (2012)

Legend:
[1] = molecular target: Tyrosine-protein kinase CSK (Homo sapiens) (UniProt P41240); conditions: at 1 µM;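 also: each value is an averaged inhibition reading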
[2] = molecular target: T1, Discoidin domain-containing receptor 2 (Homo sapiens) (UniProt Q16832); conditions: at 0.1 µM
T1 sequence (whole entry): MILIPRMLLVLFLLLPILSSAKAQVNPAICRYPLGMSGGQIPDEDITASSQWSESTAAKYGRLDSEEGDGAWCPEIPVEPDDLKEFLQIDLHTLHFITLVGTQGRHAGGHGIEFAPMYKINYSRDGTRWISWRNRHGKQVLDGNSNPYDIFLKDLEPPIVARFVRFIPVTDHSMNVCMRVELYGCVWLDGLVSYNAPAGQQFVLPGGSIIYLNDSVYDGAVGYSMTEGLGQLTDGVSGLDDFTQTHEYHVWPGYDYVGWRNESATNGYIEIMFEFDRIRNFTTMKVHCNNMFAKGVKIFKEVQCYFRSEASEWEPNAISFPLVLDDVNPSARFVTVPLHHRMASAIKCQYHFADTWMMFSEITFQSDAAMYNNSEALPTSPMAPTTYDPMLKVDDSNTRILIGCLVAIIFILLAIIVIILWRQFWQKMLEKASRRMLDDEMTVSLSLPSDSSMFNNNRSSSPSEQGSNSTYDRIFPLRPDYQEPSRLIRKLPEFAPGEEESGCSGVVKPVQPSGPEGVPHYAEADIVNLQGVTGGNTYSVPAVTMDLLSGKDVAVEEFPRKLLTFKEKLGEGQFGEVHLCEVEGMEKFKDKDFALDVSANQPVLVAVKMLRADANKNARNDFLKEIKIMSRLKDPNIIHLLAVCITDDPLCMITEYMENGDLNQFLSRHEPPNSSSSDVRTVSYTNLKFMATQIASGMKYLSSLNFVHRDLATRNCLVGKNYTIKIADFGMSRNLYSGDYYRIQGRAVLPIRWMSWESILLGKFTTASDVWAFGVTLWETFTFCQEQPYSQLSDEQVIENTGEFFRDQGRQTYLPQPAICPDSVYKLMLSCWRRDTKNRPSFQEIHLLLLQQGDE

[3] = molecular target: T1, Discoidin domain-containing receptor 2 (Homo sapiens); conditions: at 1 µM
[4] = molecular target: Epidermal growth factor receptor (Homo sapiens) (UniProt P00533); conditions: at 0.1 µM
[5] = molecular target: Epidermal growth factor receptor (Homo sapiens) (UniProt P00533); conditions: at 1 µM
[6] = test system: Epidermal growth factor receptor (Homo sapiens), P00533 [L858R]; conditions: at 0.1 µM
[7] = test system: Epidermal growth factor receptor (Homo sapiens), P00533 [L858R]; conditions: at 1 µM
[8] = test system: Epidermal growth factor receptor (Homo sapiens), P00533 [L861Q]; conditions: at 0.1 µM
[9] = test system: Epidermal growth factor receptor (Homo sapiens), P00533 [L861Q]; conditions: at 1 µM
[10] = test system: Epidermal growth factor receptor (Homo sapiens), P00533 [T790M]; conditions: at 0.1 µM
[11] = test system: Epidermal growth factor receptor (Homo sapiens), P00533 [T790M]; conditions: at 1 µM
[12] = test system: Epidermal growth factor receptor (Homo sapiens), P00533 [L858R,T790M]; conditions: at 0.1 µM
[13] = test system: Epidermal growth factor receptor (Homo sapiens), P00533 [L858R,T790M]; conditions: at 1 µM
[14] = molecular target: Ephrin type-A receptor 2 (Homo sapiens) (UniProt P29317); conditions: at 0.1 µM
[15] = molecular target: Ephrin type-A receptor 2 (Homo sapiens) (UniProt P29317); conditions: at 1 µM
[16] = molecular target: T2, Ephrin type-A receptor 3 (Homo sapiens) (UniProt P29320); conditions: at 0.1 µM
T2 sequence (whole entry): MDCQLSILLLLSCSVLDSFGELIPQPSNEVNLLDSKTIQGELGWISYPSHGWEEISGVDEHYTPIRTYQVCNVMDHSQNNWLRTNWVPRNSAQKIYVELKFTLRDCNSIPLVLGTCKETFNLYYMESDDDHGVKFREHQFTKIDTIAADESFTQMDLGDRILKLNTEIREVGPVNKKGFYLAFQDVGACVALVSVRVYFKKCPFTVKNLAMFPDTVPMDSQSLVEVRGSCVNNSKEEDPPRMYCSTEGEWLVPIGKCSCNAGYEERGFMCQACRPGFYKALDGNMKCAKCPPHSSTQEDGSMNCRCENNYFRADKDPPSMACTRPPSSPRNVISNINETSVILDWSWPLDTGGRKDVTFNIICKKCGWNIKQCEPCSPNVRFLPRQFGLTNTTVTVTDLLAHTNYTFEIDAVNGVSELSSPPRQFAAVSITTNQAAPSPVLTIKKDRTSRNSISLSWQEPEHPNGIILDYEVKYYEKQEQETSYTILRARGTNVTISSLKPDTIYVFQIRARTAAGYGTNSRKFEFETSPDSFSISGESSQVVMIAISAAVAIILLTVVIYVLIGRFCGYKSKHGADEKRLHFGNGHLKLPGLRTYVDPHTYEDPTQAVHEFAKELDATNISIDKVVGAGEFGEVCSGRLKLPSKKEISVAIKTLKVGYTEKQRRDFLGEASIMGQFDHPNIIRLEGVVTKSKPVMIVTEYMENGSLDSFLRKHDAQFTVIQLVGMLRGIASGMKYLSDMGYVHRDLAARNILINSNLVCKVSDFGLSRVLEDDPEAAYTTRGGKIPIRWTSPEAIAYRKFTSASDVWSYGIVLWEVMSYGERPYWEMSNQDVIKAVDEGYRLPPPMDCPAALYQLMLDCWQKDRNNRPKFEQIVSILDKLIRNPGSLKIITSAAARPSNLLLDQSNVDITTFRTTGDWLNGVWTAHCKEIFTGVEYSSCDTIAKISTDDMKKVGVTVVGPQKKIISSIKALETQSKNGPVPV

[17] = molecular target: T2, Ephrin type-A receptor 3 (Homo sapiens); conditions: at 1 µM
[18] = molecular target: Ephrin type-A receptor 4 (Homo sapiens) (UniProt P54764); conditions: at 0.1 µM
[19] = molecular target: Ephrin type-A receptor 4 (Homo sapiens) (UniProt P54764); conditions: at 1 µM
[20] = molecular target: T3, Ephrin type-B receptor 2 (Homo sapiens) (UniProt P29323); conditions: at 0.1 µM;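 also: reported as mean inhibition of EPHB2, from the GSK PKIS dataset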
T3 sequence (whole entry): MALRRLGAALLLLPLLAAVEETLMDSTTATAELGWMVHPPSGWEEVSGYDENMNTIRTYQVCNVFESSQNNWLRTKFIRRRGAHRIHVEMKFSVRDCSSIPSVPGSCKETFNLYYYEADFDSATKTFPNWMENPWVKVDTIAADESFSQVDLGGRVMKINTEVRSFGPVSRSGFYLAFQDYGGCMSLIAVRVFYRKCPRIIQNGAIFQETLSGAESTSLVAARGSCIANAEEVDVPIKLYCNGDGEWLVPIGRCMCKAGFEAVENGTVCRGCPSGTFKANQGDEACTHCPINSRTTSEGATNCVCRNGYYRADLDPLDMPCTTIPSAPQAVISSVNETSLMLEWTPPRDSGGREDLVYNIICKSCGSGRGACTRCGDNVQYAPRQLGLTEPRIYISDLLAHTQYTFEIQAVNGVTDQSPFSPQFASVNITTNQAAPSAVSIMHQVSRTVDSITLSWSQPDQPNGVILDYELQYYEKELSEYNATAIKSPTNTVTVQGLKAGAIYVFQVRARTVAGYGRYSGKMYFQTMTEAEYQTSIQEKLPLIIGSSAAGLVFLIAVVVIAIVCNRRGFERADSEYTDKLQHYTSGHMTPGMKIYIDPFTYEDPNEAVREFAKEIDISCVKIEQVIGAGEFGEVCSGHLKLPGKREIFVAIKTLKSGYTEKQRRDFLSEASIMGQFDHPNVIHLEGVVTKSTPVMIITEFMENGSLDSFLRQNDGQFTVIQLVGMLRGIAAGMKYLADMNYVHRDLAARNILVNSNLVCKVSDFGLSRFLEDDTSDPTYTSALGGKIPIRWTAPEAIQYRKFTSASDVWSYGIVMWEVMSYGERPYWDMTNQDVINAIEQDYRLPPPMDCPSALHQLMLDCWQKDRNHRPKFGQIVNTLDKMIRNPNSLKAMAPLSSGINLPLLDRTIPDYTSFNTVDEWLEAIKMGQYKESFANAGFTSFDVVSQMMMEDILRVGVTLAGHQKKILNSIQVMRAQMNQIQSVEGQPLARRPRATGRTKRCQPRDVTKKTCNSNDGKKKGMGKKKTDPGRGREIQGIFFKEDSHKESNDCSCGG

Chain of Epidermal growth factor receptor (Homo sapiens) (P00533 whole entry): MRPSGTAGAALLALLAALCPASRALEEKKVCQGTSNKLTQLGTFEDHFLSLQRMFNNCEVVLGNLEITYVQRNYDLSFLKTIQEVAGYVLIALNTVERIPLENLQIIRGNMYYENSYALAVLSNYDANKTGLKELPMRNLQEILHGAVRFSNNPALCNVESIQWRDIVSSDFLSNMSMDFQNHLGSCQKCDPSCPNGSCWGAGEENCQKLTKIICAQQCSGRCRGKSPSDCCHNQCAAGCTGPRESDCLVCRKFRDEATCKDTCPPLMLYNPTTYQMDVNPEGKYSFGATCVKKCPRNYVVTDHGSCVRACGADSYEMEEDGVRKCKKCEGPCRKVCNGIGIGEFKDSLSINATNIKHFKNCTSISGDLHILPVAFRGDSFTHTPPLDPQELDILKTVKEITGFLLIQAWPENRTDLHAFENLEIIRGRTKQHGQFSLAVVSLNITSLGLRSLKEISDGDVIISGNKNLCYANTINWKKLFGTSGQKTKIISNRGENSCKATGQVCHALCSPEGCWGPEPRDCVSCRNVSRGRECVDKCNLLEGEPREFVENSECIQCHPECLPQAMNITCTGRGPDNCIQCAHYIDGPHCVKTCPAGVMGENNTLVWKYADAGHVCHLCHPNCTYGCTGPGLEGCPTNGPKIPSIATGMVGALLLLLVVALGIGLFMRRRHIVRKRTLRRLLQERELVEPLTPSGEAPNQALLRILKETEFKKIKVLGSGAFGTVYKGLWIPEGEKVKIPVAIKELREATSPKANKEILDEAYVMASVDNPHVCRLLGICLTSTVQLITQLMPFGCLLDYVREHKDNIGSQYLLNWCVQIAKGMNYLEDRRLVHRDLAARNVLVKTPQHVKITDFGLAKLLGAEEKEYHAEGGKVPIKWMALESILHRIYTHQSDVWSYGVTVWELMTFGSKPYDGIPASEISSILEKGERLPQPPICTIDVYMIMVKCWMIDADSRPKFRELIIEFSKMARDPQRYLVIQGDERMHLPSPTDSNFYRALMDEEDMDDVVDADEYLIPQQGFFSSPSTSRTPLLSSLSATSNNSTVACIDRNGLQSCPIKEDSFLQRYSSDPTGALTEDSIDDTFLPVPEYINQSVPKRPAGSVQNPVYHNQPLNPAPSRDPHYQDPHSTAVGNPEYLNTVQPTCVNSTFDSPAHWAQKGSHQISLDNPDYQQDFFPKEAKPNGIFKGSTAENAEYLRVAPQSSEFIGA
Chain of Epidermal growth factor receptor (Homo sapiens), P00533 [L858R] (P00533 whole entry L858R): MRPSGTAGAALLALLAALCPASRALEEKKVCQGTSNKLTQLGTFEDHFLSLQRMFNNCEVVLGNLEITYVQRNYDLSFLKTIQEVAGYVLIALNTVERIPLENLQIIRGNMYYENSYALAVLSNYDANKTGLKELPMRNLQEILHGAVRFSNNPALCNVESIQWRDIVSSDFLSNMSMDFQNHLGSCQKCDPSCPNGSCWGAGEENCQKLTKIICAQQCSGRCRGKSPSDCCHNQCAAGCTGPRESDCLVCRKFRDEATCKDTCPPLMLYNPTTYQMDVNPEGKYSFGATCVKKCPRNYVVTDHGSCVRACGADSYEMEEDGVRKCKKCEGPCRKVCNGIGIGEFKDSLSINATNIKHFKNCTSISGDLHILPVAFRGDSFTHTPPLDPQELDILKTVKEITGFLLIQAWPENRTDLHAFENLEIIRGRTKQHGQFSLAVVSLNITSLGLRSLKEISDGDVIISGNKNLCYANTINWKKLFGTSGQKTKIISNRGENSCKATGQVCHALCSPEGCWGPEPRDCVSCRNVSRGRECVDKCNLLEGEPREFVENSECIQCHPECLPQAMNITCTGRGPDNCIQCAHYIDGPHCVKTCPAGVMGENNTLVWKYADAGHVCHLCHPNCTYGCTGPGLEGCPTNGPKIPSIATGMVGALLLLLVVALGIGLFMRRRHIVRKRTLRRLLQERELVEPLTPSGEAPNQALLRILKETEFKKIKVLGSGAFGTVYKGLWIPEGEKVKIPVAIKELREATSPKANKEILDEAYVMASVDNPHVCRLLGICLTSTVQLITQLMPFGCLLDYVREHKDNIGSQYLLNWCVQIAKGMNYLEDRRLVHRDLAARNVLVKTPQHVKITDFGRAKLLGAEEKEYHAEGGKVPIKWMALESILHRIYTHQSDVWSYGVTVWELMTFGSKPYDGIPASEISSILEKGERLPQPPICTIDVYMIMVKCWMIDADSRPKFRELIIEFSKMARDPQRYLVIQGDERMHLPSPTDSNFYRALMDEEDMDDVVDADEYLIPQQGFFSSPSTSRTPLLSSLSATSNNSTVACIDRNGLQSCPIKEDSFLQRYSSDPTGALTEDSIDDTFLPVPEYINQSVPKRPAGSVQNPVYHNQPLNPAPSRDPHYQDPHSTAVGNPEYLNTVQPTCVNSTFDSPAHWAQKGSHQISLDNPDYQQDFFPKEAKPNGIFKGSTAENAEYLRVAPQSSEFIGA
Chain of Ephrin type-A receptor 2 (Homo sapiens) (P29317 whole entry): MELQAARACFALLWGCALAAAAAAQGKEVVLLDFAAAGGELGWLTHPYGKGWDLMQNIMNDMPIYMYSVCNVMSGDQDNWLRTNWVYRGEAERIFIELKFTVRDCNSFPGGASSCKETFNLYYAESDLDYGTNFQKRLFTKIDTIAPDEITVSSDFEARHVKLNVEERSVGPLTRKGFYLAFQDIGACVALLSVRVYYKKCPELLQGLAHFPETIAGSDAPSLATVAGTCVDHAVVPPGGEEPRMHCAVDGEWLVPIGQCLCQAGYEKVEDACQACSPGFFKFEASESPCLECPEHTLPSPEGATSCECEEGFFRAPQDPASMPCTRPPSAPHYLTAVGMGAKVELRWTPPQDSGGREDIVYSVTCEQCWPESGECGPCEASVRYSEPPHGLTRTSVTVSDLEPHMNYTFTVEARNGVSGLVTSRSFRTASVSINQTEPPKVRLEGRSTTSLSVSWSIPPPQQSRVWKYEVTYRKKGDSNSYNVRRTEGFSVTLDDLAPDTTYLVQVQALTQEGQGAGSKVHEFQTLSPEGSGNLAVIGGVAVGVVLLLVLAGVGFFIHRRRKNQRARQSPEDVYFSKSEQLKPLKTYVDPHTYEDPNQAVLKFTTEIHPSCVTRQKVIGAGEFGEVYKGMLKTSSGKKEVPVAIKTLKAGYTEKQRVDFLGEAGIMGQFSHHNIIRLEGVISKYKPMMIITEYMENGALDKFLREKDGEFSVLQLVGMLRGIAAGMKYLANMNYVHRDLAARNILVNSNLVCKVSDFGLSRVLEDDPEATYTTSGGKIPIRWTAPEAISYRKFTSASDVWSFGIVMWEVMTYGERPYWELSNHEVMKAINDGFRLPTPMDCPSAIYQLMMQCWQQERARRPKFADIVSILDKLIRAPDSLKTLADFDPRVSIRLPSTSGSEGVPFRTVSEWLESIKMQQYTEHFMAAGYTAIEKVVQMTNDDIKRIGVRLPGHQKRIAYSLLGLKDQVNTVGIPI
Chain of Epidermal growth factor receptor (Homo sapiens), P00533 [T790M] (P00533 whole entry T790M): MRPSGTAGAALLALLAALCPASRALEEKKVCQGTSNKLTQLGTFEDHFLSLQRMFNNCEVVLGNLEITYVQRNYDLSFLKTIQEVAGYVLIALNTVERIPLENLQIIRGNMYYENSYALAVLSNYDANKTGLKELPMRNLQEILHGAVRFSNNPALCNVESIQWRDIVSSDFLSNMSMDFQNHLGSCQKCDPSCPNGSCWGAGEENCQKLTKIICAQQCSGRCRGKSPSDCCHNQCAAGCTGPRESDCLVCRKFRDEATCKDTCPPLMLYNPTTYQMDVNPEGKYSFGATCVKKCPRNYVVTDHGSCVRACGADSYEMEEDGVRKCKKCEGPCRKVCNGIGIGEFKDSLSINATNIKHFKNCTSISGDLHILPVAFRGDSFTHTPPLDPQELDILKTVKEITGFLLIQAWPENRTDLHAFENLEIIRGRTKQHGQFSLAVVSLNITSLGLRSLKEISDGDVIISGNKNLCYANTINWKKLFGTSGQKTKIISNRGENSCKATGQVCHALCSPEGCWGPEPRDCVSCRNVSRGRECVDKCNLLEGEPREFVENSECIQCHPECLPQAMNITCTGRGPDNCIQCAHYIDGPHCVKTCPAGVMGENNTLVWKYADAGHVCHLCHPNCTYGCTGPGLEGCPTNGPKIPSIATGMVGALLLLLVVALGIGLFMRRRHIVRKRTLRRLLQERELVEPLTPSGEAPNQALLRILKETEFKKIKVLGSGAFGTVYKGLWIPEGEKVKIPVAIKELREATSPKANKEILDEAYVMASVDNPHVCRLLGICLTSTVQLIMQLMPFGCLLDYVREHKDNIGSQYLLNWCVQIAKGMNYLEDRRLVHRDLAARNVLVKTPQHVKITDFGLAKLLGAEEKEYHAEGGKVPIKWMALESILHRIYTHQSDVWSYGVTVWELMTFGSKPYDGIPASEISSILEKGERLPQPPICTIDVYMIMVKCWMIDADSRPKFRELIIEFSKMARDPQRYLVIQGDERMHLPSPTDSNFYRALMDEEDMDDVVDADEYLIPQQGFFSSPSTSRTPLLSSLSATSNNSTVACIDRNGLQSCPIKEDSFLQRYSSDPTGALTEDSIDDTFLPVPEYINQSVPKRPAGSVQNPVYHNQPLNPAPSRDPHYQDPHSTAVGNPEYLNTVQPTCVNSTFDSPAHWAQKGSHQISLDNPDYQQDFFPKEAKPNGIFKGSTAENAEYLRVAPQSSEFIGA
Chain of Tyrosine-protein kinase CSK (Homo sapiens) (P41240 2-450 limits assumed): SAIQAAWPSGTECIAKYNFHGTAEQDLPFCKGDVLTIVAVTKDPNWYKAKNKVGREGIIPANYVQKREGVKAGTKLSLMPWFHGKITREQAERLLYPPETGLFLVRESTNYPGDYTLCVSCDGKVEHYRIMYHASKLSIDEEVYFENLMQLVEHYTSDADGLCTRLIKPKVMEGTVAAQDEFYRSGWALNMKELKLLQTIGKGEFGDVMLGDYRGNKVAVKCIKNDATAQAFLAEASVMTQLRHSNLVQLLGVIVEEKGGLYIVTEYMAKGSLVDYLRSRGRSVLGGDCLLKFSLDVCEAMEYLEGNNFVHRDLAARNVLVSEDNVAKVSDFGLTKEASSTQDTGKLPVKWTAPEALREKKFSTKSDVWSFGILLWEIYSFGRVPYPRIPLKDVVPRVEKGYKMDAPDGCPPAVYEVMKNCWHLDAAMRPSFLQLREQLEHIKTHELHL

Row | SMILES | inhibition [1] [%] | inhibition [2] [%] | inhibition [3] [%] | inhibition [4] [%] | inhibition [5] [%] | inhibition [6] [%] | inhibition [7] [%] | inhibition [8] [%] | inhibition [9] [%] | inhibition [10] [%] | inhibition [11] [%] | inhibition [12] [%] | inhibition [13] [%] | inhibition [14] [%] | inhibition [15] [%] | inhibition [16] [%] | inhibition [17] [%] | inhibition [18] [%] | inhibition [19] [%] | inhibition [20] [%]
1 | COc1ccc(-c2ccncc2)cc1C(N)=O | 2.12 | 2.19 | 2.53 | 4.47 | 4.86 | 5.16 | 4.73 | 4.48 | 6.9 | 0.43 | 2.61 | 3.26 | 3.22 | 0.83 | 0.98 | 2.75 | 4.65 | 6.67 | 8.05 | 5.39
2 | Nc1ncnc2occ(-c3ccc(NC(=O)Nc4cc(C(F)(F)F)cc(C(F)(F)F)c4)cc3)c12 | 20.6 | 67.7 | 84.4 | 0.56 | 0.39 | 1.34 | -2.77 | 2.29 | -2.09 | 1.48 | -2.28 | -1.98 | 0.18 | 7.28 | 42 | 6.5 | 14.6 | 8.44 | 44.5 | 22
3 | CS(=O)(=O)CCNCc1ccc(-c2ccc3ncnc(Nc4ccc(OCc5cccc(F)c5)c(C(F)(F)F)c4)c3c2)o1 | 2.03 | 1.18 | 0.88 | 12.8 | 65.9 | 6.6 | 46.2 | 20.6 | 40.8 | 2.44 | 3.43 | -0.63 | -1.62 | 0.17 | 1.21 | 3.24 | 1.95 | 8.08 | 6.97 | 4.21
4 | O=C1NC(=O)C(c2ccc(Cl)cc2)=C1Nc1ccc(Cl)c(C(=O)O)c1 | -4.62 | 0.03 | 2.46 | 1.07 | 6.73 | -2.2 | 6.41 | 0.32 | 1.03 | -0.88 | -1.21 | -0.4 | -1.38 | -2 | -1.26 | -3.17 | -3.69 | -6.1 | -6.97 | -0.68
5 | CC1=C(C(=O)Nc2ccc3[nH]ncc3c2)C(c2ccc(Cl)c(Cl)c2)CC(=O)N1 (stereo not given) | 4.23 | 3.12 | 3.67 | 6.77 | 8.22 | 1.45 | 5.4 | 1.95 | 0.96 | 0.19 | 0.85 | 2.39 | 12.1 | -0.63 | 0.57 | 3.06 | 2.8 | 6.53 | 4.28 | 7.7
6 | CS(=O)(=O)CCN(CC#N)Cc1ccc(-c2ccc3ncnc(Nc4ccc(OCc5cccc(F)c5)c(Cl)c4)c3c2)o1 | 4.77 | 0.7 | 0.75 | 69.4 | 77.2 | 36.5 | 83.6 | 41.5 | 76.2 | 1.04 | 5.17 | -1.28 | 0.73 | -5.85 | -5.32 | -2.74 | -2.11 | 1.75 | 5.59 | 6.06
7 | CCn1c(-c2nonc2N)nc2c(C#CC(C)(C)O)nc(CN3CCCC3)cc21 | -4.12 | 1.3 | 5.64 | 1.34 | 1.12 | -0.22 | -1.48 | -1.77 | -4.01 | -2.21 | -1.46 | -1.08 | 0.28 | -1.52 | -2.75 | -2.69 | 1.11 | -7.89 | -5.06 | -4.91
8 | CNC(=O)c1cncc(/C=C/c2c(Cl)cccc2Cl)c1 | 10.6 | 3.42 | 21.2 | -0.54 | 0.79 | 0.61 | 14.2 | 2.27 | 4.01 | 1.23 | 0.83 | 0.18 | 3.2 | 0.35 | 17.3 | -0.5 | 5.3 | 7.99 | 43.6 | 10.3
9 | COc1cc2ncn(-c3cc(OCc4ccccc4Cl)c(C(N)=O)s3)c2cc1OC | 4.61 | 0.71 | 0.75 | 2.48 | 8.81 | 1.49 | 13.4 | -0.11 | 5.11 | -1.99 | 0.02 | -1.12 | 1.19 | -2.86 | -1.31 | -1.62 | 0.98 | 0.5 | 7.32 | 2
10 | c1cnn2ncc(-c3ccnc(Nc4ccc5c(c4)OCCO5)n3)c2c1 | 14.9 | 2.85 | 2.07 | 1.88 | 4.28 | 3.09 | 11 | 3.71 | 5.7 | 2.81 | 2.42 | 2.19 | 7.05 | 2.91 | 5.71 | 7.54 | 5.48 | 12 | 28.2 | 12.1
11 | O=C1NC(=O)C(c2ccccc2Cl)=C1Nc1cccc(O)c1 | 3.08 | -0.34 | -0.1 | 2.49 | 5.23 | 3.81 | 3.71 | 0.72 | 3.71 | 1.27 | 0.02 | 0.56 | 1.35 | 2.61 | 1.5 | 2.51 | 2.67 | 5.56 | 2.36 | 5.61
12 | Cc1nnc(-c2ccc(C)c(-c3ccc(C(=O)Nc4cccc(C#N)c4)cc3)c2)o1 | 6.38 | 1.45 | 1.83 | 6.74 | 8.18 | 0.95 | 3.01 | 1.88 | 2.37 | 1.41 | 2.44 | 0.19 | 2.34 | -0.29 | -0.3 | 4.6 | 2.95 | 6.99 | 4.3 | 5.86
